Screening results: PubChem BioAssay, National Center for Advancing Translational Sciences (NCATS)
KDM5B inh = KDM5B demethylase inhibition; Q9UGL1; KDM5B demethylase, FDH-coupled NADH fluorescence (FDH is formaldehyde dehydrogenase); Potency, µM (doses to about 57.7 µM), most hits filed as inhibitors; hit rate 2.6% among 220,000; AID 1347165; active means well fitted inhibition curve with a large enough effect; further: 0% is about no effect; nearly all actives have a fitted effect of over 70% in size
Target sequence (Q9UGL1 whole entry, looked up): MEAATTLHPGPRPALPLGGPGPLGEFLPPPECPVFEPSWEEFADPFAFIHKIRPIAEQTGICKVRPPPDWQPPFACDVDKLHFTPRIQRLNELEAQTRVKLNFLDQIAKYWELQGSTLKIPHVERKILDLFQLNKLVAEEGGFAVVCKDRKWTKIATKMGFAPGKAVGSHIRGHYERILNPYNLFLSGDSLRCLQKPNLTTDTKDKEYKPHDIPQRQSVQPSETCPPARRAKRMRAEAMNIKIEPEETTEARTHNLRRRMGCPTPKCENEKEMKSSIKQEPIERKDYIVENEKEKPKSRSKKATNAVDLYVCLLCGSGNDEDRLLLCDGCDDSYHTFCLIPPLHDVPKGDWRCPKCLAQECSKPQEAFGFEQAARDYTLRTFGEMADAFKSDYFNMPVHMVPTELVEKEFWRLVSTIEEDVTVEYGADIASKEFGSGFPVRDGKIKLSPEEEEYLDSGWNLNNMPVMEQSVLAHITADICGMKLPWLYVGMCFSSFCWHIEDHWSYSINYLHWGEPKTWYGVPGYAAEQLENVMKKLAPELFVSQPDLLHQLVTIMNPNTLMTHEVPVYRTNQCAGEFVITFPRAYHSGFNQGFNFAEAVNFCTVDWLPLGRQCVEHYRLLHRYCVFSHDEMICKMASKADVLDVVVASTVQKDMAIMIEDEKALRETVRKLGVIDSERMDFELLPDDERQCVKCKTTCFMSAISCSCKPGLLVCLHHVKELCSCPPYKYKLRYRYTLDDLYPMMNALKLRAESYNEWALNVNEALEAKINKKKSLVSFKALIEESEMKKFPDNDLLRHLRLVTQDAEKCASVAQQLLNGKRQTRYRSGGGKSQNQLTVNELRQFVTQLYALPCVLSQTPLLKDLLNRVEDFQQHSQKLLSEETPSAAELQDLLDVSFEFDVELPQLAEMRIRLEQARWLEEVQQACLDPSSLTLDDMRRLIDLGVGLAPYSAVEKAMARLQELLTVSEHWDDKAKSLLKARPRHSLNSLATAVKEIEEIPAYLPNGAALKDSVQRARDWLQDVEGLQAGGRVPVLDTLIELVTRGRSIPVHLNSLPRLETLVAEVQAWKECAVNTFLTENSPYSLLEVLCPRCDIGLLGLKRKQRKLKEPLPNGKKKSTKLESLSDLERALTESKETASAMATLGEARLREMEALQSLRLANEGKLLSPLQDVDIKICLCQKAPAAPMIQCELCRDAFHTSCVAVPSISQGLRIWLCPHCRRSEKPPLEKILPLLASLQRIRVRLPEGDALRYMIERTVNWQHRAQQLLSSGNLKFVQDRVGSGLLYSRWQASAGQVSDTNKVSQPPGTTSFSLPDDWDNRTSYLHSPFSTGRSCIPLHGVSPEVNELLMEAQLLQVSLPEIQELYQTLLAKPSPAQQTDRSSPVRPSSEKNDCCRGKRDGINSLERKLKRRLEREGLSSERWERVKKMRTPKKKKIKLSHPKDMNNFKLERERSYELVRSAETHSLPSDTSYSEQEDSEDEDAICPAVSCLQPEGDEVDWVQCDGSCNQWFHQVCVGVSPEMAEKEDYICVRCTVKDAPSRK
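KDM5BΔAP (200 nM final) in 50 mM HEPES pH 7.5, 0.01% Tween-20 was preincubated 10 min at RT with compound over a concentration range. Substrate mix (H3K4me3 12.5 µM, α-KG 25 µM, Fe²⁺, ascorbate, NAD⁺, FDH) was added, and NADH fluorescence change over 30 min gave dose-response curves.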
An asterisk follows results filed as active; i = inactive. This is one part of a sample in which hits are shown more often than they occur. Potency means the concentration at half of the fitted maximal effect.

SMILES | KDM5B inh
Cc1ccccc1OCC(=O)OCC(=O)c1ccc(Cl)cc1 | i
O=C(NCc1c[nH]c2ncccc12)c1ccccc1Cl | i
CC(C)c1noc(-c2cn(C3CCN(C(=O)c4ccoc4)C3)nn2)n1 (centres undefined) | i
COc1cccc(C(=O)NC2CCCCC2)c1 | i
O=C(Nc1ccccc1Br)N1CCN(S(=O)(=O)c2ccccc2)CC1 | i
CC1(C(=O)NCc2cccnc2)CCc2cnc(Nc3ccccc3)nc21 (centres undefined) | i
CCN(CC)c1nc2ccccc2nc1C(=O)Nc1cc(C)ccc1C | i
Cc1ccc(-c2nnc(C3CN(C(=O)C4CCCCCC4)CC34CCOCC4)o2)cc1 (centres undefined) | i
CC(=O)Nc1ccc(CN2CCC[C@H]2c2nc(-c3ccnc(N4CCC(C(N)=O)CC4)c3)no2)cc1 | 32µM*
CC(=O)Nc1ccccc1-c1nccc2c(=O)cc(N(C)C3CCOCC3)oc12 | 35µM*
C[N+]1(CC#Cc2ccc(C#CC[N+]3(C)CCCC3)cc2)CCCC1 | i
COc1cc(-n2ccc3c(nnc4c(-c5cccc(Cl)c5)c(C)nn43)c2=O)cc(OC)c1OC | i
CCCNS(=O)(=O)c1ccc(C(=O)NCc2cc3n(n2)CCNC3)cc1 | i
CC1(COc2ccccc2)COc2ccc(C(=O)NC3CCC(O)CC3)cc2N1 (centres undefined) | 32µM*
COCC(C)NC(=O)Cc1n[nH]c(=O)c2ccccc12 (centres undefined) | i
CCC(C)(C#N)NC(=O)c1ccc2c(c1)CCC2 (centres undefined) | i
O=C(Cc1ccccc1F)N1CCC2(CC1)CN(c1ccncn1)CC2CO (centres undefined) | i
O=C(NCc1cccs1)c1nc(-c2ccc(Cl)cc2Cl)c2ccccn12 | 28µM*
COc1cc(OC)c(NC(=O)Cn2c(C)cc3nc4n(c(=O)c32)CCCCC4)cc1Cl | i
CC(C)[C@H](NC(=O)Cc1ccccc1)C(=O)O | i
FC(F)(F)c1ccc(N2C3CCC2CN(Cc2ccc(Cl)cc2)C3)cc1 | i
CN(C)c1ccc(CN2CCC3(CC2)CC(=O)c2ccccc2O3)cc1 | i
CCOc1ccc(Oc2ccccc2N)cc1 | i
O=C(c1ccccc1Cl)N1CCc2nc(-c3ccccc3)nc(-c3ccc(Cl)cc3)c2C1 | i
CCOc1ccc2nc(NC(=O)c3nn(Cc4ccccc4)c(=O)c4ccccc34)sc2c1 | i
SMILES | KDM5B inh
O=c1[nH]c(C2CCCN(Cc3ccc(-c4ccccc4)cc3)C2)nc2ccc(F)cc12 (centres undefined) | i
COC(=O)[C@@H]1Cc2c([nH]c3ccccc23)[C@H]2C[C@@H](NCCO)C[C@@H](c3ccccc3F)N21 | 28µM*
C=CCOC(=O)C1C(=O)CC(C)(O)C(C(=O)OCC=C)C1c1ccc(Cl)cc1 (centres undefined) | i
CCOCc1nnc(NC(=O)C(CC)c2ccccc2)s1 (centres undefined) | i
Cc1ccc(C)c(NC(=O)c2cc3n(n2)CC(c2ccc(Cl)cc2)OC3)c1 (centres undefined) | 28µM*
CCc1nc(NC(=O)C2CC(=O)N(c3n[nH]c4cccc(F)c34)C2)sc1C (centres undefined) | i
Cc1ccc(NC(=O)c2ccc3ccccc3n2)c(C)c1 | i
COc1ccc(C)cc1-n1nnnc1SCc1nc(C(C)C)no1 | i
O=C(COc1ccccc1)N1CCC2(CC1)CN(Cc1ccccc1)CC2CO (centres undefined) | i
Cn1cc(CN2C[C@@H]3C[C@H](C2)c2ccc(NC(=O)COc4ccccc4)c(=O)n2C3)c2ccccc21 | 28µM*
O=C(NC1CC(=O)N(CCCc2ccccc2)C1)c1ccc2c(c1)OCO2 (centres undefined) | i
O=C(c1cc(-c2ccccn2)nc2ccccc12)N1CCOCC1 | i
CCCC(=O)c1ccc(Oc2ccccc2)cc1 | i
CCCn1cc(C(=O)NCC2COc3cc(OC)ccc3C2)c(C)n1 (centres undefined) | i
O=C(NCC1(N2CCOCC2)CCCCC1)C1CCN(C(=O)c2ccc(Cl)cc2)CC1 | i
COc1cccc(C(=O)NCc2nnc3ccc(-c4ccc(C)cc4)nn23)c1OC | 14µM*
CN1CC(=O)N(c2ccccc2F)Cc2c(NCCc3ccc(Cl)cc3)ncnc21 | 25µM*
COc1ccc(-c2ccc3ncn(Cc4ccccn4)c(=O)c3n2)cc1F | 35µM*
CCn1c(N2CCN(Cc3c(F)cccc3Cl)CC2)nc2c1c(=O)[nH]c(=O)n2C | i
Cc1ccc(S(=O)(=O)N2CCN(C(=O)NCC3CN(CC(C)C)CCO3)CC2)cc1C (centres undefined) | i
O=C(NCCO)c1cc2ccccc2[nH]1 | i
Cc1ccc(C(=O)NCCC(c2ccccc2)c2ccccc2)cn1 | i
CCCCOC(=O)c1nc2ccccc2nc1NCc1ccc2c(c1)OCO2 | i
COc1ccc(C(C)NC(=O)NCc2ccn[nH]2)cc1OC (centres undefined) | i
Cc1[nH]c2ccccc2c1SCCNC(=O)c1ccc2ccccc2c1 | i
SMILES | KDM5B inh
O=C(CN1CCCN(c2ccc(C(F)(F)F)cn2)CC1)Nc1ccccc1Cl | i
Cc1nnc(NC(=O)CCc2ccc(-c3ccc(C)c(C)c3)o2)s1 | i
CCc1noc(-c2cccn3c(CNC(=O)Cc4ccc(F)cc4)nnc23)n1 | 28µM*
CCOc1ccc(-c2nc(C3CC(=O)N(c4ccc(Cl)cc4)C3)no2)cc1 (centres undefined) | 32µM*
CCCCC1C=CCN1S(=O)(=O)c1cccc(C(=O)NCC(F)(F)F)c1 (centres undefined) | i
Cc1ccc(C(=O)COC(=O)C2C3CC4C(OC(=O)C42)C3Br)cc1 (centres undefined) | i
COc1cccc(CN2Cc3c(CN(C)Cc4ccccc4)nnn3CCC2=O)c1 | i
COc1cccc(-c2cc(C(=O)NCC34CCC=C3N(C)C(=O)CC4)[nH]n2)c1 (centres undefined) | i
Fc1ccc2nc([C@H]3CCN(Cc4cccs4)C3)[nH]c2c1 | i
O=C(NCC1CN(C(=O)c2cccc(O)c2)CC12CN(c1ccccc1)C2)Nc1ccccc1 (centres undefined) | i
Cc1sc(NC(=O)C2CCC2)c(C#N)c1C | i
O=C(c1ccc(N2CC3CC(C2)[C@H]2CCCC(=O)N2C3)nc1)N1CCC(Cc2ccccc2)CC1 (some centres undefined) | 32µM*
CSc1ccc(CN2CCN(Cc3ccncc3)CC2)cc1 | i
CC(=O)N1CCC(Cc2noc(-c3ccccc3)n2)C1 (centres undefined) | i
CCOc1ccccc1N(CC)C(=O)Cn1nc(Cc2ccncc2)c2ccccc2c1=O | i
Cc1nc2ccccc2nc1COC(=O)c1cnc2ccccc2n1 | i
CS(=O)(=O)N(CC(=O)N1CCc2ccccc2C1)c1ccccc1 | i
CCC(=O)N1CCC(O)(c2ccccc2)[C@H](N(C)C)C1 (some centres undefined) | i
Cc1ccc(NC(=S)NNC=O)cc1 | i
COc1cccc(CN2CCCC3(CCN(c4cc(C)nc(N)n4)C3)C2)c1OC (centres undefined) | i
